Ten compounds from PubChem BioAssay (NCATS) can be followed below.

Assay [1] can be described thus: qHTS of pediatric cancer cell lines to identify multiple opportunities for drug repurposing: Primary screen for A673 cells (AID 1347092). Further: nearly all actives have a fitted effect of over 45% in size. An outline of the steps: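 A673 cells (500-1,000 cells/well) were treated 48 hours at 37 degrees C with compounds at 11-point (0.78 nM to 46 µM) or 8-point (0.59 nM to 46 µM) dilutions. Viability read by CellTiter-Glo luminescence; concentration-response curves fitted.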
(qHTS replaces the single test concentration by a dilution series.)

The nature of assay [2]: qHTS of pediatric cancer cell lines to identify multiple opportunities for drug repurposing: Primary screen for SK-N-MC cells (AID 1347093). In short, it runs like this: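 Metabolically active cells were quantified by ATP-dependent luminescence (CellTiter-Glo, 15 min at room temperature) following 48 h treatment. Cells had been plated at 500-1,000 per well and settled for 5 h beforehand.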

A short description of assay [3]: qHTS of pediatric cancer cell lines to identify multiple opportunities for drug repurposing: Primary screen for BT-37 cells (AID 1347094). An outline of the steps: (§1)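 ATP-based luminescence (CellTiter-Glo) quantifies viability after a 48-hour exposure. Compounds are dosed across 8 or 11 final concentrations; DMSO and 2.3 µM bortezomib serve as controls.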
Assay [4] is described as follows: qHTS of pediatric cancer cell lines to identify multiple opportunities for drug repurposing: Primary screen for NB-EBc1 cells (AID 1347095). In short, it runs like this:
as §1

Assay [5] in a line: qHTS of pediatric cancer cell lines to identify multiple opportunities for drug repurposing: Primary screen for U-2 OS cells (AID 1347096). Further: nearly all actives have a fitted effect of over 50% in size. In short, it runs like this:
(§2)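 Cells (500-1,000/well) rested 5 h, then received compounds for 48 h; metabolically active cells were measured by CellTiter-Glo luminescence. Final concentrations spanned up to 46 µM (MIPE, 11-point) or 0.59 nM-46 µM (NPC, 8-point) in primary screens, 11-point in follow-ups.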

Assay [6] in a line: qHTS of pediatric cancer cell lines to identify multiple opportunities for drug repurposing: Primary screen for Saos-2 cells (AID 1347097). Further: nearly all actives have a fitted effect of over 40% in size. In short, it runs like this: as §1
A short description of assay [7]: qHTS of pediatric cancer cell lines to identify multiple opportunities for drug repurposing: Primary screen for SK-N-SH cells (AID 1347098). Further: nearly all actives have a fitted effect of over 65% in size. An outline of the steps: as §2
Assay [8] in a line: qHTS of pediatric cancer cell lines to identify multiple opportunities for drug repurposing: Primary screen for NB1643 cells (AID 1347099). Further: nearly all actives have a fitted effect of over 50% in size. In short, it runs like this: as §1
The nature of assay [9]: qHTS of pediatric cancer cell lines to identify multiple opportunities for drug repurposing: Primary screen for LAN-5 cells (AID 1347100). An outline of the steps: as §2
Assay [10] is described as follows: qHTS of pediatric cancer cell lines to identify multiple opportunities for drug repurposing: Primary screen for BT-12 cells (AID 1347101). Further: nearly all actives have a fitted effect of over 25% in size. In short, it runs like this:
as §2

The nature of assay [11]: qHTS of pediatric cancer cell lines to identify multiple opportunities for drug repurposing: Primary screen for Rh18 cells (AID 1347102). Further: nearly all actives have a fitted effect of over 65% in size. An outline of the steps: as §2
Assay [12] in a line: qHTS of pediatric cancer cell lines to identify multiple opportunities for drug repurposing: Primary screen for OHS-50 cells (AID 1347103). Further: nearly all actives have a fitted effect of over 40% in size. An outline of the steps:
as §2

A short description of assay [13]: qHTS of pediatric cancer cell lines to identify multiple opportunities for drug repurposing: Primary screen for RD cells (AID 1347104). Further: nearly all actives have a fitted effect of over 55% in size. In short, it runs like this: as §1
Assay [14] in a line: qHTS of pediatric cancer cell lines to identify multiple opportunities for drug repurposing: Primary screen for MG 63 (6-TG R) cells (AID 1347105). Further: nearly all actives have a fitted effect of over 50% in size. In short, it runs like this:
as §1

Assay [15] can be described thus: qHTS of pediatric cancer cell lines to identify multiple opportunities for drug repurposing: Primary screen for control Hh wild type fibroblast cells (AID 1347106). Further: nearly all actives have a fitted effect of over 55% in size. An outline of the steps:
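Cells (500-1,000/well) in growth media were settled 5 h at 37 degrees C, then given compounds for 48 h. Viability was read as CellTiter-Glo luminescence. Primary runs used MIPE at 11 points (0.78 nM-46 µM) and NPC at 8 points (0.59 nM-46 µM); follow-ups used 11 points.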

A short description of assay [16]: qHTS of pediatric cancer cell lines to identify multiple opportunities for drug repurposing: Primary screen for Rh41 cells (AID 1347108). Further: nearly all actives have a fitted effect of over 70% in size. In short, it runs like this: as §1
Assay [17] is described as follows: qHTS of pediatric cancer cell lines to identify multiple opportunities for drug repurposing: Primary screen for Rh30 cells (AID 1347107). Further: nearly all actives have a fitted effect of over 75% in size. An outline of the steps:
as §2

The nature of assay [18]: qHTS of pediatric cancer cell lines to identify multiple opportunities for drug repurposing: Confirmatory screen for NB1643 cells (AID 1347109). Further: nearly all actives have a fitted effect of over 45% in size. An outline of the steps: as §2
A short description of assay [19]: qHTS of pediatric cancer cell lines to identify multiple opportunities for drug repurposing: Confirmatory screen for A673 cells (AID 1347110).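 Further: cells exposed to compound for 48 h before the viability read; nearly all actives have a fitted effect of over 65% in size.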 In short, it runs like this: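 A673 cells at 500-1,000 cells/well were dosed 5 h after plating, in dilution series up to 46 uM final; primary runs used 8 or 11 points and confirmatory runs used 11 points. Viability was read by CellTiter-Glo luminescence after 48 h, against DMSO and 2.3 uM bortezomib controls.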

Assay [20] in a line: qHTS of pediatric cancer cell lines to identify multiple opportunities for drug repurposing: Confirmatory screen for SK-N-MC cells (AID 1347111).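 Further: cells exposed to compound for 48 h before the readout; nearly all actives have a fitted effect of over 70% in size.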 In short, it runs like this: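 Seed 500-1,000 cells/well; rest 5 h at 37 degrees C. Pin-transfer compounds, 11-point titration. Incubate 48 h. Add CellTiter-Glo, 15 min RT, read luminescence.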

Results filed as inconclusive are left out. Activity calls are given as the source filed them. The call rests on the fitted dose curve; in most records, active means well fitted curve in the direction sought with a large enough effect; inconclusive means small, poorly fitted or top-dose-only effect, or another doubt; inactive means no such curve, though single readings can be large; an effect the other way counts as inactive or inconclusive.
Potency means the concentration at half of the fitted maximal effect.

Take `COc1cc2c(Nc3ccc(Cl)c(Cl)c3F)ncnc2cc1OCC1C[C@@H]2CN(C)C[C@H]2C1`: the Potency in [1] is 0.935 µM (active); in assay [2] it was 2.96 µM (active); in assay [3] it was 24.3 µM (active); in assay [4], 16.6 µM (active); in [5] it was 18.7 µM (active); in assay [6], 16.6 µM (active). The Potency is 12.1 µM (active) in [7]; 14.8 µM (active) in assay [8]; 11.8 µM (active) in assay [9]; 24.3 µM (active) in assay [10]; 18.7 µM (active) in assay [11]; 4.85 µM (active) in [12]. The Potency in [13] is 16.6 µM (active); in assay [14], 14.8 µM (active); in [15], 20.9 µM (active); in [16] it was 9.35 µM (active).

With `COc1ccc2cc([S+]([O-])Cc3ncc(C)c(OC)c3C)nc2c1`, the Potency result in assay [1], in assay [2], in assay [3], in [4], in assay [5] and in [6] was “inactive” in each case. Besides, the Potency entry in [7], in assay [8], in [9], in assay [10], in [11] and in [13] was “inactive” in each case. For the same compound, the Potency entry in assay [14], in [15] and in [17] was “inactive” throughout.

Consider `CC(C)(O)[C@H]1CC[C@@](C)([C@H]2[C@@H](O)C[C@@]3(C)[C@@H]4C[C@H](O[C@@H]5O[C@H](CO)[C@@H](O)[C@H](O)[C@@H]5O)[C@H]5C(C)(C)[C@@H](O[C@@H]6OC[C@@H](O)[C@H](O)[C@@H]6O)CC[C@@]56C[C@@]46CC[C@]23C)O1`, for which the Potency result in [1], in assay [2], in [3], in assay [4], in [5] and in [6] was “inactive” each time. Also, the Potency result in assay [7], in assay [8], in assay [9], in [10], in [12] and in [13] was “inactive” throughout. Also, the Potency result in assay [14], in [15] and in assay [17] was “inactive” each time.

In the case of `c1coc(CNc2ncnc3nc[nH]c23)c1`, the Potency result in assay [1], in assay [2], in [3], in [4], in assay [5] and in assay [6] was “inactive” throughout. Further, the Potency result in assay [7], in assay [8], in [9], in assay [10], in assay [11] and in assay [12] was “inactive” each time. Moreover, the Potency result in assay [13], in assay [14], in assay [15], in [17] and in assay [16] was “inactive” each time.

On to `CC(C)C[C@H](NC(=O)[C@@H](NC(=O)c1cccc(-c2ccccc2)n1)[C@@H](C)O)B(O)O`, for which the Potency was 0.187 µM (active) in assay [1]; 0.0235 µM (active) in assay [2]; 0.0968 µM (active) in assay [3]; 0.0833 µM (active) in [4]; 0.148 µM (active) in assay [5]; 5.9 µM (active) in [6]. The Potency in assay [7] was 0.0607 µM (active); in [8], 0.0743 µM (active); in assay [9], 0.0332 µM (active); in assay [10], 0.0685 µM (active); in [11], 0.0469 µM (active); in assay [12], 0.432 µM (active). In addition, the Potency is 0.118 µM (active) in assay [13]; 0.0296 µM (active) in assay [14]; 0.209 µM (active) in assay [15]; 0.372 µM (active) in assay [17]; 0.0935 µM (active) in assay [16]; 0.0827 µM (active) in [18]. For the same compound, the values for the Potency in assay [19] and in [20] were 73.7 nM (active) and 14.7 nM (active), respectively.

Regarding `CC(C)(N)c1ccc(-c2nc3ccccc3nc2-c2ccccc2)cc1`, the Potency in assay [1] is 5.9 µM (active); in assay [2], 4.69 µM (active); in assay [3], 15.3 µM (active); in [4], 18.7 µM (active); in [6], 1.05 µM (active); in assay [7], 21.5 µM (active). Moreover, the Potency in [8] was 23.5 µM (active); in assay [9], 13.2 µM (active); in assay [10] it was 24.3 µM (active); in assay [11], 20.9 µM (active); in assay [13], 16.6 µM (active); in [14], 23.5 µM (active). The Potency in assay [16] was 10.5 µM (active); in assay [18], 26.1 µM (active); in [19], 2930 nM (active); in [20], 465 nM (active). The Potency entry in [5] was “inactive”.

In the case of `NC(=O)c1ncn([C@@H]2O[C@H](CO)[C@@H](O)[C@@H]2O)c1O`, the Potency entry in assay [1], in [2], in assay [3], in assay [4], in assay [5] and in [6] was “inactive” throughout. Also, the Potency result in [7], in assay [8], in assay [9], in assay [10], in assay [11] and in assay [12] was “inactive” each time. The Potency entry in [13], in [14], in [15], in assay [17] and in [16] was “inactive” throughout.

Regarding `CCc1ccc(C(=O)Nc2cc(CN3CCN(C)CC3)cc(C(F)(F)F)c2)cc1C#Cc1cnc2ccnn2c1`, the Potency is 9.35 µM (active) in assay [1]; 1.87 µM (active) in [2]; 24.3 µM (active) in assay [3]; 11.8 µM (active) in assay [4]; 23.5 µM (active) in assay [5]; 14.8 µM (active) in assay [6]. In addition, the Potency is 24.1 µM (active) in [7]; 1.18 µM (active) in assay [8]; 7.43 µM (active) in assay [9]; 27.3 µM (active) in assay [10]; 14.8 µM (active) in [11]; 12.2 µM (active) in assay [12]. For the same compound, the Potency in assay [13] is 18.7 µM (active); in assay [14], 18.7 µM (active); in assay [17], 14.8 µM (active); in assay [16] it was 9.35 µM (active). Besides, the Potency entry in assay [15] is “inactive”.

As to `CC1(C)[C@H](O[C@H]2O[C@H](C(=O)O)[C@@H](O)[C@H](O)[C@H]2O[C@@H]2O[C@H](C(=O)O)[C@@H](O)[C@H](O)[C@H]2O)CC[C@@]2(C)[C@H]1CC[C@]1(C)[C@H]2C(=O)C=C2[C@H]3C[C@@](C)(C(=O)O)CC[C@]3(C)CC[C@]21C`, the Potency result in assay [1], in assay [2], in assay [3], in assay [4], in [5] and in [6] was “inactive” throughout. Moreover, the Potency result in assay [7], in [8], in [9], in [10], in assay [11] and in assay [12] was “inactive” throughout. In addition, the Potency entry in [13], in assay [14], in [15], in [17] and in assay [16] was “inactive” throughout.

With `O=C(O)C=Cc1ccc(Cn2ccnc2)cc1`, the Potency entry in [1], in [2], in assay [3], in assay [4], in assay [5] and in assay [6] was “inactive” throughout. The Potency entry in [7], in [8], in assay [9], in [10], in assay [12] and in assay [13] was “inactive” throughout. For the same compound, the Potency result in assay [14], in assay [15], in assay [17] and in [16] was “inactive” throughout.
